Assay outcomes: PubChem BioAssay, Broad Institute
Most compounds without a hit are left out; they make up all but 2% or so of the library.
ID4 binder – binders of human ID4 protein | 31,000 compounds, 1.2% hits | calls only | AID 624137 | small molecule microarray, Flag-ID4 binding, fluorescence F/B | P47928; call rule not given here;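 also: a binder raises fluorescence above local background on the spot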
Target sequence (P47928 whole entry, looked up): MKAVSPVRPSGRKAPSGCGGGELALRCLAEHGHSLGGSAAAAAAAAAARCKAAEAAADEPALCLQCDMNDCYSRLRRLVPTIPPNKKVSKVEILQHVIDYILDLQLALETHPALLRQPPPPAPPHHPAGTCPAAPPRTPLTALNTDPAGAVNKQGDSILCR
mut p53 react – restores mutant p53 pathway signaling in SW480 cells. SW480 PUMA-promoter luciferase, p53 mutant reactivation. activation, % at 9.98 µM. 28,000 compounds, 1.5% hits. AID 624151; in the data active = activation above about 52%; inconclusive = no clear call, values can overlap the other calls
STK33 kin inh – blocks human STK33 kinase activity | Q9BYT3 | ADP-Glo luminescence, MBP substrate | inhibition, % at 12.5 µM | 27,000 compounds, 0.44% hits | AID 2322; in the data active = inhibition above about 20%; inconclusive = no clear call, values can overlap the other calls
Of the large screens only hits and unclear results are named; the others gave an inactive call.

CC1(C)CC[C@]2(C(=O)O)CC[C@]3(C)C(=CCC4[C@@]5(C)CC[C@H](O[C@@H]6O[C@H](C(=O)O)[C@@H](O[C@@H]7OC[C@@H](O)[C@H](O)[C@H]7O)[C@H](O)[C@H]6O)C(C)(C)C5CC[C@]43C)C2C1 (some centres not stated)	none (no result: ID4 binder)
Cn1cc(C2=C(c3cn(CCCSC(=N)N)c4ccccc34)C(=O)NC2=O)c2ccccc21	STK33 kin inh 106 (no result: ID4 binder, mut p53 react)
COc1ccccc1C(CCNCc1ccccc1)c1ccco1 (configuration not stated)	none (no result: STK33 kin inh)
O=C(Nc1ccc(S(=O)(=O)N2CCOCC2)cc1)c1cc(-c2ccncc2)nc2c(Cl)cccc12	none
CCCN1C(=O)C(O)(CC(=O)c2ccc(OC)c([N+](=O)[O-])c2)c2cc(Br)ccc21 (configuration not stated)	none
C[C@H](CO)N1C[C@H](C)[C@@H](CN(C)Cc2ccc3c(c2)OCO3)Oc2cc(-c3cccc(C(=O)N(C)C)c3)ccc2S1(=O)=O	none (no result: ID4 binder, STK33 kin inh)
O=S(=O)(NC[C@@H]1CCCN(Cc2ccc(OCCO)cc2)C1)c1cccc2cccnc12	none (no result: ID4 binder, mut p53 react)
CC(CCC1(C)C(C)CCC2(CO)C(CO)=CCCC21)CC(=O)O (configuration not stated)	none
Cc1ccc2nc(-c3ccc(NC(=O)C(C)Oc4ccc5c(C)cc(=O)oc5c4)cc3)sc2c1 (configuration not stated)	mut p53 react 77
Cc1ccc(S(=O)(=O)NC2CCN(Cc3ccc(OCCO)cc3)CC2)cc1	ID4 binder active (no result: mut p53 react)
O=c1c(O)c(-c2cc(O)c(O)c(O)c2)oc2cc(O)cc(O)c12	STK33 kin inh 36
O=C(CSc1n[nH]c(-c2ccncc2)n1)Nc1ccc(Cl)cc1Cl	none
COc1ccc(CCC(=O)c2ccc(OC)cc2O)cc1	mut p53 react 59
O=C(NCCc1c[nH]c2ccccc12)NC1CCCCC1	mut p53 react 84
O=S(=O)(N[C@@H]1CCCN(Cc2cccc(OCCO)c2)C1)c1ccc(-c2ccccc2)cc1	none (no result: mut p53 react)
O=c1c(O[C@@H]2O[C@H](CO)[C@H](O)[C@H](O)[C@H]2O)c(-c2ccc(O)c(O)c2)oc2cc(O)cc(O)c12	none (no result: ID4 binder, mut p53 react)
NC(=O)C1CCCN(/[N+]([O-])=N/OCCBr)C1 (configuration not stated)	ID4 binder active (no result: mut p53 react, STK33 kin inh)
COC(=O)COc1cccc(NC(=O)c2cccs2)c1	none
CCOc1ccc(C)cc1S(=O)(=O)n1nnc2ccccc21	none
O=C(CC1CCOCC1)Nc1ccc(I)cc1	mut p53 react 63 (no result: STK33 kin inh)
O=C(COc1ccc([N+](=O)[O-])cc1)Nc1ccc2oc(-c3cccc(Br)c3)nc2c1	none
COc1ccc(C(=O)N(Cc2nc(-c3ccc(C)cc3)no2)C(C)C)cc1	none
Cc1cc(=O)[nH]c(SCC(=O)Nc2cc([N+](=O)[O-])ccc2C)n1	none
C[C@@H]1CN([C@H](C)CO)C(=O)c2cccc(NC(=O)Nc3ccc4c(c3)OCO4)c2O[C@H]1CN(C)C	mut p53 react 60 (no result: STK33 kin inh)
COc1ccc(S(=O)(=O)n2nc(OC(=O)C(C)(C)C)cc2N)cc1	none (no result: ID4 binder, mut p53 react)
Cc1cc(C)cc(OCC(=O)Nc2cccc(-c3nc4ccccc4o3)c2)c1	none
Cc1cc(OCC(=O)Nc2ncn[nH]2)c(C)cc1Br	mut p53 react 57
COc1c(C2OCC(OC(C)=O)C(OC(C)=O)C2OC(C)=O)c(O)cc2oc(-c3ccc(OC4OC(CO)C(O)C(O)C4O)cc3)cc(=O)c12 (configuration not stated)	none
CCOC(=O)c1c(NC(=S)NCc2ccco2)sc2c1CCCCCC2	none
Cc1ccc(NC(=O)CNC(=O)c2ccco2)cc1	mut p53 react 59
O=S(=O)(N[C@@H]1CCCN(Cc2ccc(OCCO)cc2)C1)c1cccc(F)c1	ID4 binder active (no result: mut p53 react)
CC1(C)CC(=O)c2c(O)cc(OCC(=O)c3cccc([N+](=O)[O-])c3)cc2O1	mut p53 react 75
CCc1ccc(O)c(NC(=S)NC(=O)COc2ccc(C)cc2C)c1	none
CCOc1c(O)ccc(C(c2c[nH]c3ccccc23)c2c[nH]c3ccccc23)c1[N+](=O)[O-]	none
CS(=O)(=O)N(CC(=O)Nc1ccc(F)c(F)c1)c1ccc(Br)cc1	none
Cc1cc(N(CC(=O)Nc2ccc3c(c2)OCCO3)S(C)(=O)=O)ccc1Br	none
O=C(NC(=S)NCc1cccnc1)c1ccc(-c2cccc([N+](=O)[O-])c2)o1	none
COc1ccc(S(=O)(=O)NC2CCN(Cc3ccc(OCCO)cc3)CC2)cc1	none (no result: mut p53 react, STK33 kin inh)
O=C(NCC[C@@H](CNC(=O)c1cccc(O)c1O)NC(=O)c1cccc(O)c1O)c1cccc(O)c1O	none (no result: ID4 binder, mut p53 react)
O=C(NC(=S)NCc1cccnc1)c1ccc(-c2cccc(Cl)c2Cl)o1	mut p53 react 61
CCOC(=O)c1c(N)sc2c1CCC(Sc1ccccc1)C2=O (configuration not stated)	none (no result: ID4 binder, mut p53 react)
COc1cccc(NC(=O)CNC(=O)c2cccs2)c1	mut p53 react 51
N#Cc1ccc(NC(=O)c2ccc(Br)o2)cc1	mut p53 react 64 (no result: STK33 kin inh)
Cc1cc(C)cc(NC(=O)CSc2nnc(N)s2)c1	none
CO/N=[N+](\[O-])N1CCCC(C(N)=O)C1 (configuration not stated)	none (no result: mut p53 react, STK33 kin inh)
O=C(CSc1nc2c(c(C(F)(F)F)n1)CCCC2)Nc1cccc(Cl)c1Cl	none
COc1ccc(CN(C)C[C@H]2Oc3c(NC(=O)Nc4ccc5c(c4)OCO5)cccc3C(=O)N([C@H](C)CO)C[C@@H]2C)cc1	mut p53 react 61 (no result: STK33 kin inh)
COc1ccc(C(C)=O)c(O)c1	none
CC1(C)CC(=O)c2c(O)cc(OCC(=O)c3ccc(-c4ccccc4)cc3)cc2O1	none
COc1ccc(N2C(=O)CC(SCC(=O)Nc3c(C)cccc3C)C2=O)cc1 (configuration not stated)	ID4 binder active
O=S(=O)(N[C@@H]1CCCN(Cc2cccc(OCCO)c2)C1)c1cccc(F)c1	ID4 binder active (no result: mut p53 react)
O=C(CSc1ncn(-c2ccccc2)n1)Nc1ccc(Cl)cc1Cl	none
O=C1C(Cc2ccc(-c3nn[nH]n3)cc2)=C(c2ccccc2)S(=O)(=O)c2ccccc21	none (no result: ID4 binder, mut p53 react)
COc1ccc(N2C(=O)CC(SCC(=O)Nc3cccc(Br)c3)C2=O)cc1 (configuration not stated)	none
O=C(COc1ccc([N+](=O)[O-])cc1)Nc1ccc(-c2nc3ccccc3o2)cc1	none
COc1c(O)cc2oc(-c3ccc(O[C@@H]4O[C@H](CO)[C@@H](O)[C@H](O)[C@H]4O)cc3)cc(=O)c2c1O	STK33 kin inh 51 (no result: mut p53 react)
COC(=O)CSc1nnc(-c2sc3ccccc3c2Cl)n1-c1ccc(OC)cc1	none
C/C=C1/[C@H](O[C@@H]2O[C@H](CO)[C@@H](O)[C@H](O)[C@H]2O)OC=C(C(=O)OC)[C@H]1CC(=O)OCC(C)[C@@H]1C[C@H]2OC(=O)C3=CO[C@@H](O[C@@H]4O[C@H](CO)[C@@H](O)[C@H](O)[C@H]4O)/C(=C/C)[C@@H]3CC(=O)OC[C@@H]1[C@H]2C (some centres not stated)	none
COc1cc(/C=C/c2ccc(OC)c(OC)c2)c(CC=C(C)C)c(OC)c1	none
O=C(Nc1ccccc1[N+](=O)[O-])c1cc(S(=O)(=O)Nc2ccccc2)ccc1Cl	none
CC(=O)N1CCN(C(=S)c2ccc(-c3ccc(C)cc3)o2)CC1	mut p53 react 55 (no result: STK33 kin inh)
CC(=O)Nc1nonc1-c1nc2ccccc2n1Cc1cccc2ccccc12	none
O=C(CSc1nc2ccccc2s1)Nc1ccc2c(c1)OCCO2	none
